From PMC7862700, “An all-to-all approach to the identification of sequence-specific readers for epigenetic DNA modifications on cytosine”

Tests used:
Test in all cases: DAPPL (digital affinity profiling via proximity ligation, sequencing); 10 mM Tris-HCl pH 7.5, 50 mM NaCl, 1 mM DTT, 4% glycerol, room temperature, 30 min; GST-TFs on glutathione beads, 16-mer random dsDNA library, 0.1% formaldehyde crosslink after washing; high values mean tight binding
FEV = target: T1, FEV (Homo sapiens, UniProt Q99581 1-238); details: protein: recombinant; tags: N-terminal GST; dsDNA, one strand shown
T1 sequence: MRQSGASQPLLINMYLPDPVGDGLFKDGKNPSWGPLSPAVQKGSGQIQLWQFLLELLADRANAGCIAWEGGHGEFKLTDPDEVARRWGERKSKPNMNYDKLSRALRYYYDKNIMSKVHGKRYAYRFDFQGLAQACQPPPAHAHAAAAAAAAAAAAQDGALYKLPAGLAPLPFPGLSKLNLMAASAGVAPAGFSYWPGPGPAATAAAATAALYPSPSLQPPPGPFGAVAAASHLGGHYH
Outline: (§1)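 Pools were built from human transcription factors expressed in yeast as GST fusions, captured on glutathione beads and DNA-barcoded, along with a tag-only sample. Incubation with 200 nmole of a 16-mer random double-stranded DNA library lasted 30 min at room temperature in Tris/NaCl/DTT/glycerol buffer, and was followed by washing, 0.1% formaldehyde crosslinking, proximity ligation, PCR amplification and Illumina NextSeq500 sequencing. Binding signal is the quotient of each hexamer's read frequency for a factor and its frequency for the tag-only sample.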

ETV5 = ETV5 (Homo sapiens, UniProt P41161 1-510); details: protein: recombinant; tags: N-terminal GST; dsDNA, one strand shown
Outline: as §1

HSF1 = HSF1 (Homo sapiens, UniProt Q00613 1-529); details: protein: recombinant; tags: N-terminal GST; chain copies: 3; dsDNA, one strand shown
Outline: as §1

SPIC = target: T2, SPIC (Homo sapiens, UniProt Q8N5J4 1-248); details: protein: recombinant; tags: N-terminal GST; dsDNA, one strand shown
T2 sequence: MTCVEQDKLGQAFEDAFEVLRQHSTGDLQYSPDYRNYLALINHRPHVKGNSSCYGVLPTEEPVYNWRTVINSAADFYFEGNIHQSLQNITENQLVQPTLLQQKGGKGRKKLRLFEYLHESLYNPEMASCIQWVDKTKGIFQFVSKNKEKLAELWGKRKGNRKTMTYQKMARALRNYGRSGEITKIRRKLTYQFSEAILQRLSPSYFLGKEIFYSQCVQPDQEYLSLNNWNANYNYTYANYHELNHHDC
Outline: as §1

ELF4 = ELF4 (Homo sapiens, UniProt Q99607 1-663); details: protein: recombinant; tags: N-terminal GST; dsDNA, one strand shown
Outline: as §1

ELK4 = target: T3, ELK4 (Homo sapiens, UniProt P28324-2 1-405); details: protein: recombinant; tags: N-terminal GST; dsDNA, one strand shown
T3 sequence: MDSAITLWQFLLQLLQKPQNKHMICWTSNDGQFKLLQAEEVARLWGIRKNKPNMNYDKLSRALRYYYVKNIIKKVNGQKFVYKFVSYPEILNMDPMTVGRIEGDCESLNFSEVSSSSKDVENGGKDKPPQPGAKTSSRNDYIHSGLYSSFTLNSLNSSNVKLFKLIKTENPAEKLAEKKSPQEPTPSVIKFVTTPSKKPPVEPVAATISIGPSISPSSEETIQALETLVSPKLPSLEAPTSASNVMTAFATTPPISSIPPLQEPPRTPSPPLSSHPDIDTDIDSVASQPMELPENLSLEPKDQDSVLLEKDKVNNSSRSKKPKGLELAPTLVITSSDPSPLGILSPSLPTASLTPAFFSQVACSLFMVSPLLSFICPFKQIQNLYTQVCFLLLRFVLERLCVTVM
Outline: as §1

ETV2 = target: T4, ETV2 (Homo sapiens, UniProt O00321 1-342); details: protein: recombinant; tags: N-terminal GST; dsDNA, one strand shown
T4 sequence: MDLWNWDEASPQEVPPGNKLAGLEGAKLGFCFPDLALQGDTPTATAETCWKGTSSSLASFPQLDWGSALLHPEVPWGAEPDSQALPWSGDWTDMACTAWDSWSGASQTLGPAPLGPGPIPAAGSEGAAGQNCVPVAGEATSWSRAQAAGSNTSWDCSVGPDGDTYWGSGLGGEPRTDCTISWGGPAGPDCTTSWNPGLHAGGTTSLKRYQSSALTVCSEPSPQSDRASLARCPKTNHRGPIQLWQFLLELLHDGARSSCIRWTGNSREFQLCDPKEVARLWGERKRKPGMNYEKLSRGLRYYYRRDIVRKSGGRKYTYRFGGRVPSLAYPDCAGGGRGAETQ
Outline: as §1

ELF3 = target: T5, ELF3 (Homo sapiens, UniProt P78545 1-371); details: protein: recombinant; tags: N-terminal GST; dsDNA, one strand shown
T5 sequence: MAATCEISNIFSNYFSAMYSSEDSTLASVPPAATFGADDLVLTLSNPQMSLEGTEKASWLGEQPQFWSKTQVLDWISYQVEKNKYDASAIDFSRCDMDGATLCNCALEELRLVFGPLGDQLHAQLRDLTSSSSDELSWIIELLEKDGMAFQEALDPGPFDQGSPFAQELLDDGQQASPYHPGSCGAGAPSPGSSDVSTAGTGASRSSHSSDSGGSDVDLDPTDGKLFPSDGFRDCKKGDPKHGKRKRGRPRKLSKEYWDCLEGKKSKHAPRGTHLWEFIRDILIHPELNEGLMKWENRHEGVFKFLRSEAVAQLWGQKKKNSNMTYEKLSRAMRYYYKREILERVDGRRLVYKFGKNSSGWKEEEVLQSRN
Outline: as §1

CRX = CRX (Homo sapiens, UniProt O43186 1-299); details: protein: recombinant; tags: N-terminal GST; dsDNA, one strand shown
Outline: as §1

ETV1 = ETV1 (Homo sapiens, UniProt P50549 1-477); details: protein: recombinant; tags: N-terminal GST; dsDNA, one strand shown
Outline: as §1

ETV1, sequence (P50549 whole entry): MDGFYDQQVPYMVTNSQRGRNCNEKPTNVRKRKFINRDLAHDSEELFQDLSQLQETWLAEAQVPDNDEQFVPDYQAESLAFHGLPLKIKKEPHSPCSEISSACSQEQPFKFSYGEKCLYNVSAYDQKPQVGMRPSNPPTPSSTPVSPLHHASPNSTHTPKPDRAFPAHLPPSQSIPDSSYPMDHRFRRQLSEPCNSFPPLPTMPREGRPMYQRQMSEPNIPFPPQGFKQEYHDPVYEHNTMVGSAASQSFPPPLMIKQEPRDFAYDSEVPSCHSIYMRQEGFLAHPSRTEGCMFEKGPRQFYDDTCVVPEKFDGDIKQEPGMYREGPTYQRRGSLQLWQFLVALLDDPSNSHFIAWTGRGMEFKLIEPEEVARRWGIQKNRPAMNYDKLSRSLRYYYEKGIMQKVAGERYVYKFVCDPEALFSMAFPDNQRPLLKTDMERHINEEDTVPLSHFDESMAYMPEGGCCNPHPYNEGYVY
ELF4, sequence (Q99607 whole entry): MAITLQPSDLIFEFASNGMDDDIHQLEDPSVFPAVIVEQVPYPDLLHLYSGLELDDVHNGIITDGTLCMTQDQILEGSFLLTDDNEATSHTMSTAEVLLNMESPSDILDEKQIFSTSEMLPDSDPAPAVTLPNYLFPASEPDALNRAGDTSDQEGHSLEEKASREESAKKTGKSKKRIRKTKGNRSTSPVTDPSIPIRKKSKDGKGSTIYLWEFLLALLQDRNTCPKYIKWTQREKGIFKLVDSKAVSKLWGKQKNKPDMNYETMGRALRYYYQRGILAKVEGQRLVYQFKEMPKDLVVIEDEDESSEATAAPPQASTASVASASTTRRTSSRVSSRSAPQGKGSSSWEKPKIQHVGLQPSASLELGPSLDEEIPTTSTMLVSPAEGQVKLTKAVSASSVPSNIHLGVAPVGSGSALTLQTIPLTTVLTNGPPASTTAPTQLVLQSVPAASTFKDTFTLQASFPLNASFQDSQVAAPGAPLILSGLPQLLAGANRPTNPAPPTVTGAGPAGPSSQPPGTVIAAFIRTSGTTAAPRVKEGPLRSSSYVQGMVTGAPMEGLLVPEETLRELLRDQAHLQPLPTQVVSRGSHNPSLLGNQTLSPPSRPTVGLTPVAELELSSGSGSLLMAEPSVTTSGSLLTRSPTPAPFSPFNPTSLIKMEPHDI
HSF1, sequence (Q00613 whole entry): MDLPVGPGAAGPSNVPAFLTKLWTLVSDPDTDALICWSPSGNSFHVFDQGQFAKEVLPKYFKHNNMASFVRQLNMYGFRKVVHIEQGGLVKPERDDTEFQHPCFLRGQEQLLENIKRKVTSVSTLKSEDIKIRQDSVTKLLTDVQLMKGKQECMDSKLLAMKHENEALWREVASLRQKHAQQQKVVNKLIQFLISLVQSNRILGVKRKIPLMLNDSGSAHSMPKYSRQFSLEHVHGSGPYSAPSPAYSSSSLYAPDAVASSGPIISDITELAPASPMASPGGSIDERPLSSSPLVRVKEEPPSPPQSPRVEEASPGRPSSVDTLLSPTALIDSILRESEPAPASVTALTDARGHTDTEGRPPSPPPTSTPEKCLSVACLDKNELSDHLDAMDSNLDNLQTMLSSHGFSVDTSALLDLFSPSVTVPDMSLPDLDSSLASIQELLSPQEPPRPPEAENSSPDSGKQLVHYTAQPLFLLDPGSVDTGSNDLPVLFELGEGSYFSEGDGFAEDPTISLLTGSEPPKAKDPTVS
CRX, sequence (O43186 whole entry): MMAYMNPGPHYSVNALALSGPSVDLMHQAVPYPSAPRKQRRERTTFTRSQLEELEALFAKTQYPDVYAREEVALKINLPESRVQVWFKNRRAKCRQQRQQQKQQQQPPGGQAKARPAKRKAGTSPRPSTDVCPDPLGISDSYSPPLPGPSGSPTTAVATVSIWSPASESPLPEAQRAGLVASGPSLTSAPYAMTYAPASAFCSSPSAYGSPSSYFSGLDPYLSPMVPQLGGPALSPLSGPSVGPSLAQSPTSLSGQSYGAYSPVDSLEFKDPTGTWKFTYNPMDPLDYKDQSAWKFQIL
ETV5, sequence (P41161 whole entry): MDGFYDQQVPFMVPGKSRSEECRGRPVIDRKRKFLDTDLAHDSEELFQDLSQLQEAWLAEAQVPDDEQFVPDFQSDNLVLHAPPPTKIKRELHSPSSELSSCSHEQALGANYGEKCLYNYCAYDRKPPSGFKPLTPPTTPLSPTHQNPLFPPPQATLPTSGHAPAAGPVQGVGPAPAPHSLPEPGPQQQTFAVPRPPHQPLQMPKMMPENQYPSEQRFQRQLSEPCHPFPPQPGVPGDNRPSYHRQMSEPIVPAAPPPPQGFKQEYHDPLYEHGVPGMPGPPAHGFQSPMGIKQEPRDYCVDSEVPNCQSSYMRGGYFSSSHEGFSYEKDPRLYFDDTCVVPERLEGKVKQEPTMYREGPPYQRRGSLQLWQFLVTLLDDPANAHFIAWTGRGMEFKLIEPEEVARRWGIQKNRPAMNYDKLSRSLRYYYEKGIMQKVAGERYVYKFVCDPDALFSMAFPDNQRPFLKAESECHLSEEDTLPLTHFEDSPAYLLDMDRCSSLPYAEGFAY

## CAATAC
FEV
  binding signal: 1.27 fold enrichment (6-mer frequency, TF over GST control)
ETV5
  binding signal: 1.26 fold enrichment (6-mer frequency, TF over GST control)
HSF1
  binding signal: 1.07 fold enrichment (6-mer frequency, TF over GST control)
SPIC
  binding signal: 1.16 fold enrichment (6-mer frequency, TF over GST control)
ELF4
  binding signal: 1.23 fold enrichment (6-mer frequency, TF over GST control)
ELK4
  binding signal: 1.39 fold enrichment (6-mer frequency, TF over GST control)
ETV2
  binding signal: 1.22 fold enrichment (6-mer frequency, TF over GST control)
ELF3
  binding signal: 1.29 fold enrichment (6-mer frequency, TF over GST control)
CRX
  binding signal: 1.04 fold enrichment (6-mer frequency, TF over GST control)
ETV1
  binding signal: 1.3 fold enrichment (6-mer frequency, TF over GST control)
